Assay outcomes from PubChem.
S1P3 antagonist: S1P3 receptor antagonists, primary screen, cell-based; Sphingosine 1-phosphate receptor 3 (Homo sapiens), Q99500; CHO S1P3 NFAT-BLA reporter, FRET fluorescence, antagonist mode; inhibition, % at 4.98 µM; 0.27% of 170,000 active;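 active means inhibition above the plate cutoff, the mean inhibition of test wells on that plate plus 3 SD, cut at about 28% in these data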;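 further: cells challenged with S1P at its EC80 of 0.8 µM; blue over green emission ratio from cleaved BLA substrate after 4 h stimulation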
EP2 antag: human EP2 receptor antagonists, primary screen, TR-FRET cAMP, C6 glioma cells. Prostaglandin E2 receptor EP2 subtype (Homo sapiens), P43116. C6 glioma cells expressing human EP2; cells stimulated with saturating PGE2. inhibition, % at 25 µM. 0.52% of 260,000 active;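 active means percent inhibition above 40 after rounding to a whole number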;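 further: rat C6 glioma host cells with rolipram phosphodiesterase inhibitor present; the protocol text gives 20 µM as final concentration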
Target sequence (P43116 whole entry, looked up): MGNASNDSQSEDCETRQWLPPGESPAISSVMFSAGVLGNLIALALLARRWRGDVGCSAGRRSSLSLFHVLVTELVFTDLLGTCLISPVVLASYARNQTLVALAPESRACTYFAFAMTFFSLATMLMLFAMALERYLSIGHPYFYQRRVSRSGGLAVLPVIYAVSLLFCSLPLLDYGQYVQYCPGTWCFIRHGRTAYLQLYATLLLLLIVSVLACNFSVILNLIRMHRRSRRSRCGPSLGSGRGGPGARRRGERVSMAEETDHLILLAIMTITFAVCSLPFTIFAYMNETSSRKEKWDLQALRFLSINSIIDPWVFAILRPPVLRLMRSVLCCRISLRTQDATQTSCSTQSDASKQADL
EP2 mod: EP2 receptor modulators, cAMP readout, primary screen, cell-based, HTRF cAMP, PGE2 stimulation | Prostaglandin E2 receptor EP2 subtype (Homo sapiens), P43116 | EP2-expressing cells, cAMP HTRF FRET, PGE2 co-stimulation | induction, % at 25 µM | 0.83% of 260,000 active | AID 940, 2007;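 active means compounds whose cAMP rise, as percent of the full-agonist control response, exceeds 60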;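 further: rat C6 glioma line stably carrying human EP2 under a CMV promoter; the protocol text gives 20 µM as final concentration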
S1P4 agonist: S1P4 receptor agonists, primary screen, cell-based. 0.35% of 220,000 active. AID 1509, 2009. Sphingosine 1-phosphate receptor 4 (Homo sapiens), O95977. S1P4-expressing cell line, agonist reporter assay. activation, % at 4.98 µM; in the data active means activation above about 11%
S1P4 antag: S1P4 receptor antagonists, primary screen, cell-based. 0.26% of 220,000 active. inhibition, % at 4.98 µM. Sphingosine 1-phosphate receptor 4 (Homo sapiens), O95977. AID 1510, 2009. S1P4-expressing cells, antagonist mode, reporter read-out; in the data active means inhibition above about 29%
EP2 confirm: cAMP induction in EP2, EP4, beta2-AR and parental cells, confirmation, counter-screen for EP2 modulator project, cell-based, five parallel assays, C6 glioma, HEK293 | cAMP HTRF induction; plus low (about EC15) PGE2 agonist | 47% of 1,300 active | AID 1080, 2008 | calls only at 20 µM (by protocol) | shares compounds with EP2 mod;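 active means cAMP induction above 50% in the main assay while under 30% in all four parallel counter assays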;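 further: rat C6 glioma cells stably expressing human EP2 receptor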
Hits are given with their value; i = inactive; nt = no result shown; + = active, no number; ! = not active in a repeat. Sampled rows, rich in hits. Any-hit rate of the full collection: about 2%.

SMILES | S1P3 antagonist | EP2 antag | EP2 mod | S1P4 agonist | S1P4 antag | EP2 confirm
COc1ccccc1CNC(=O)c1ccc(OCc2c(C)noc2C)c(OC)c1 | nt | i | i | i | i | nt
CCOC(=O)c1c(NC(=O)CN(CC)CC)sc2c1CCN(C(=O)OCC)C2 | i | i | 72 | i | i | +
Cc1ccc(Cn2c(SCC(=O)NC3CCCCC3)nc3c2c(=O)n(C)c(=O)n3C)cc1 | nt | i | i | nt | nt | nt
COc1ccccc1CC(=O)NC(C)c1nc(-c2ccncc2)n[nH]1 (centres undefined) | nt | i | i | nt | nt | nt
CN(C)c1cccc(C(=O)N2CCC(Nc3nc4c(c(=O)[nH]3)CCCC4)CC2)c1 | nt | i | i | nt | nt | nt
O=c1c2ccccc2c2ccccc2c(=O)n1Cc1ccco1 | i | i | 83.5 | i | i | i
COCCn1c(=O)n(CC(=O)OC(C)C)c2cccnc21 | nt | nt | i | nt | nt | nt
CC1(C)CC(=O)C/C(=N/NC(=O)c2ccc(-c3ccccc3)cc2)C1 | i | i | i | i | i | nt
CN1[C@@H](C(=O)NCc2ccccn2)C[C@@H](c2ccc(F)cc2)NS1(=O)=O | nt | nt | i | nt | nt | nt
Cc1nn2c(N3CCCC3)cc(C(C)C)nc2c1-c1ccccc1 | i | i | 75 | i | i | +
Clc1ccc(COn2c(-c3ccccc3)nc3ccccc32)cc1 | nt | i | 66.7 | i | i | i
O=C(COc1cccc(NC(=O)c2ccccc2)c1)c1ccccc1 | i | i | i | i | i | nt
CC(C)n1c(=O)oc2cc(S(=O)(=O)NC3(c4ccccc4F)CC3)ccc21 | nt | i | i | nt | nt | nt
COc1ccc(C(=O)c2cnc3ccccc3c2-c2ccccc2)cc1 | nt | i | 92.5 | i | i | +
CCOC(=O)C1CCN(c2c(C(=O)c3ccccc3)cnc3ccc(CC)cc23)CC1 | i | i | 76.7 | i | i | i
Cc1onc(-c2ccccc2)c1C(=O)N(Cc1ccco1)Cc1cccs1 | i | i | 98 | i | i | +
O=C(Cn1nc(C(F)(F)F)c2c1CCCC2)Nc1ccccc1 | nt | i | i | nt | nt | nt
COC(=O)c1ccccc1NC(=O)c1cnn2c(C(F)F)cc(C3CC3)nc12 | i | i | 76.2 | i | i | i
CCOC(=O)c1c(NC(=O)c2ccn(CC)n2)sc2c1CCCC2 | i | i | i | i | i | i
CCOC(=O)c1c(NC(=O)CN2CCCCC2)sc(C)c1C | i | i | 67 | i | i | +
CCOC(=O)c1sc2nc(C)nc(N3CCN(c4ncccn4)CC3)c2c1C | i | i | 67.2 | i | i | i
O=C1/C(=C/c2cccnc2)SC(=NCc2ccccc2)N1Cc1ccccc1 | i | i | 66 | i | i | +
CCN(CC)C(=O)Oc1ccc(Cl)c2ccccc12 | i | i | i | i | i | nt
COC(=O)C1=C(C)NC2=C(C(=O)c3ccccc32)C1c1ccc(OCc2ccccc2C#N)c(OC)c1 (centres undefined) | nt | i | i | nt | nt | nt
CCOC(=O)c1[nH]c(C)c(C(=O)OCC)c1C | i | i | i | i | i | nt
SMILES | S1P3 antagonist | EP2 antag | EP2 mod | S1P4 agonist | S1P4 antag | EP2 confirm
CCN(CCO)c1ncnc2c1sc1nc(C(C)C)c3c(c12)CC(C)(C)OC3 | nt | i | 79 | i | i | i
CCOC(=O)c1oc2ccccc2c1NC(=O)c1cccc(OC)c1OC | i | i | 65.8 | i | i | i
Cc1ccc(NC2=C(C(=O)c3ccccc3)N(C)S(=O)(=O)c3ccccc32)cc1 | nt | i | 65.7 | i | i | i
Cn1c(C(=O)N(Cc2ccccc2)Cc2ccccn2)cc2sccc21 | i | i | i | i | i | nt
Cc1cccc(NC2=NC(=S)N(c3ccc(C(=O)O)cc3)C23CCCCC3)c1 | nt | nt | 97 | i | i | +
CCc1nnc(NC(=O)CSc2nc3ccc(C)cc3cc2C#N)s1 | nt | i | i | nt | nt | nt
C=CCOc1ccccc1CNc1cccc(F)c1 | i | i | 71.5 | i | i | i
CCSc1nc2ccccc2n1Cc1ccccc1F | nt | i | 72 | i | i | +
Cn1c(SCC(=O)Nc2ccc3c(c2)OCO3)nnc1C1CC1 | nt | i | i | nt | nt | nt
N#Cc1c(N)nc2c3c(sc(=N)c2c1N)NC(=O)CC3c1c(F)cccc1Cl (centres undefined) | nt | i | 67.8 | i | i | +
Cc1cc(C)n(CCOc2ccc(Cl)cc2Cl)n1 | i | i | 73.3 | i | i | +
CS(=O)(=O)N(CC(=O)NCc1ccc2c(c1)OCO2)c1cc(Cl)cc(Cl)c1 | nt | i | i | nt | nt | nt
Cc1nnc(NC(=O)CSc2nnc(-c3ccoc3C)n2-c2ccc(F)cc2)s1 | nt | i | i | nt | nt | nt
COC(=O)c1c(NC(=O)Cc2cccs2)sc2c1CCC(C)C2 (centres undefined) | i | i | i | i | i | i
COc1ccc(CNC(=O)CSc2nnc3c4ccccc4nc(C4CCCCC4)n23)cc1 | nt | i | i | nt | nt | nt
Cc1nc2c(c(=O)[nH]1)CCN(C(=O)c1cc3n(n1)C(C(F)(F)F)CC(C1(C)CC1)N3)C2 (centres undefined) | nt | i | i | nt | nt | nt
COc1cccc(C(=O)Nc2cccc(OCC(=O)c3ccccc3)c2)c1 | i | i | i | i | i | nt
Clc1ccc(-c2nsc3c(N4CCCC4)ncnc23)cc1 | nt | i | i | nt | nt | nt
Cc1ccc(Cn2cccc2C2=NC(C)CO2)cc1 (centres undefined) | nt | i | i | i | i | nt
Cc1cc(NC(=O)C2=C(O)c3ccccc3S(=O)(=O)N2C)no1 | i | i | 69.2! | i | i | i
Cc1cccc(C)c1NC(=O)CSc1nnc(Cn2nnc(-c3ccccc3)n2)n1-c1ccccc1 | i | i | 73.8 | i | i | i
Cc1cccc(C(=O)Nc2cccc(OCC(=O)O)c2)c1 | i | i | 94.9 | i | i | +
COc1ccccc1CN(CCCn1ccnc1)Cc1ccnc2ccccc12 | nt | i | i | nt | nt | nt
CCOC(=O)Cn1c(=S)[nH]c2c(oc3ccc(Cl)cc32)c1=O | nt | i | 98 | i | i | i
CCOC(=O)c1c(NC(=O)CN2CCN(C(=O)c3ccco3)CC2)sc2c1CCCC2 | nt | nt | i | i | i | i
Cn1c(=O)c2c(nc(SCC(=O)c3cccs3)n2Cc2ccc(F)cc2)n(C)c1=O | i | i | 75.0 | i | i | i
CC(c1cccs1)N(Cc1ccco1)C(=S)Nc1ccccc1Cl (centres undefined) | i | i | i | i | i | nt
Cc1nc2ccccc2c(=O)n1Cc1ccco1 | i | i | i | i | i | nt
NC(=O)CSc1nc2ccccc2n1Cc1ccccc1F | i | i | i | i | i | nt
O=S(=O)(c1ccc(F)cc1)c1snnc1-c1ccccc1 | i | i | 69 | i | i | +
